Measured values: PubChem BioAssay
Activity calls are given as the source filed them.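 The calls were made as follows, unless noted: active = visually confirmed hit in the image check and inhibition above 20%; inconclusive = visually confirmed hit but inhibition not above 20%; inactive = no visual hit in the image check.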

What was measured:
[1] = inhibitors of TNFa-induced NFkB p65 translocation, primary screen, imaging, HUVEC, MLSMR starter and 10KST1 sets (AID 438;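 active = inhibition above 20% together with a positive visual image hit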;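 also: compound added about 3h40 before a 20 min TNFalpha stimulation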;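 as to inhibition: signal is the nuclear over cytoplasmic p65 intensity ratio per well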); settings: HUVEC TNFa-induced p65 nuclear translocation; cell count: measured here: nuclei count (cytotoxicity indicator), at 2.08 µM; inhibition: at 2 µM, stronger effect = higher value, 0% TNFa-plus-vehicle, 100% no-TNFa wells
[2] = inhibitors of mutant huntingtin aggregation, primary screen, imaging, exon1htt(103Q)mCFP cells, high-content imaging (AID 483;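 active = visual image review flags a hit and inhibition of aggregation exceeds 20%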;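 also: compound exposure lasted 3 days before fixation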;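 as to nuclei count: percent of the per-plate median nuclei count of sample wells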); settings: exon1htt(103Q)mCFP cell line, aggregate imaging, at 2 µM; inhibition of aggregation: stronger effect = higher value; nuclei count: measured here: cell count, toxicity
[3] = inhibitors of E-selectin induction by TNFa, primary screen, imaging, HUVEC, immunofluorescence, MLSMR starter and 10KST1 sets (AID 487); settings: HUVEC TNFalpha-induced E-selectin immunofluorescence imaging, at 2 µM; inhibition: stronger effect = higher value; nuclei count: measured here: cell number, toxicity;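 as to inhibition: signal is fraction of cell area covered by stained E-selectin grains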;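 as to nuclei count: 100% = median nuclei count of all wells on the same plate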
[4] = biological target: Voltage-gated potassium channel subunit beta-2 (Rattus norvegicus) (UniProt P62483); experiment: KvBeta enzyme negative modulators, primary screen, biochemical, NADPH fluorescence (AID 622;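 active = fluorescence slope higher than the sample average by over 3 SD, cut at about -0.22 in these data, passing the limit was not always enough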;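 also: slope of raw intensity against log time taken from 70 to 1610 s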); settings: recombinant KvBeta, 4-cyanobenzaldehyde reduction, at 10 µM, stronger effect = higher value
Sequence of Voltage-gated potassium channel subunit beta-2 (Rattus norvegicus) (P62483 whole entry, looked up): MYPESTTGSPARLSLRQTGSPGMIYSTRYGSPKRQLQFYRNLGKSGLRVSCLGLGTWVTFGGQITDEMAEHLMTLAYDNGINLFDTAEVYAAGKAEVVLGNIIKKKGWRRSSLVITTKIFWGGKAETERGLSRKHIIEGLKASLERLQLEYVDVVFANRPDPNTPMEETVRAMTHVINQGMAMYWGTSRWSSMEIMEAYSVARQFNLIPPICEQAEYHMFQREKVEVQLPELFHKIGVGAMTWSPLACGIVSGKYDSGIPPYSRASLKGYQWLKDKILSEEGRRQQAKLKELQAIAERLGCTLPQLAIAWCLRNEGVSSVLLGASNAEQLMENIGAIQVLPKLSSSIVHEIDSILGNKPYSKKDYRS

[5] = biological target: Voltage-gated potassium channel subunit beta-2 (Rattus norvegicus) (UniProt P62483); experiment: KvBeta positive modulators, primary screen, biochemical, NADPH fluorescence (AID 623;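 active = NADPH fluorescence slope more negative than the mean of all samples by about 3 SD, 99.7% confidence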;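 also: fluorescence intensity change per second fitted from 20 to 320 s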); settings: Recombinant KvBeta, NADPH fluorescence decrease slope, 10 min; at 10 µM; stronger effect = lower value
[6] = biological target: Alpha-2C adrenergic receptor (Homo sapiens) (UniProt P18825); experiment: modulators of alpha2C/GIRK thallium flux, primary screen, cell-based, HEK293 alpha2C/GIRK1/2 (AID 624;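 active = fluorescence slope after compound addition differing from the mean of all screened samples at 99.7% confidence, in either direction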;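 also: slope of fluorescence ratio to pre-addition baseline per second over 15 to 24 s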); settings: thallium flux BTC fluorescence, at 10 µM, actives lie on both sides
Sequence of Alpha-2C adrenergic receptor (Homo sapiens) (P18825 whole entry, looked up): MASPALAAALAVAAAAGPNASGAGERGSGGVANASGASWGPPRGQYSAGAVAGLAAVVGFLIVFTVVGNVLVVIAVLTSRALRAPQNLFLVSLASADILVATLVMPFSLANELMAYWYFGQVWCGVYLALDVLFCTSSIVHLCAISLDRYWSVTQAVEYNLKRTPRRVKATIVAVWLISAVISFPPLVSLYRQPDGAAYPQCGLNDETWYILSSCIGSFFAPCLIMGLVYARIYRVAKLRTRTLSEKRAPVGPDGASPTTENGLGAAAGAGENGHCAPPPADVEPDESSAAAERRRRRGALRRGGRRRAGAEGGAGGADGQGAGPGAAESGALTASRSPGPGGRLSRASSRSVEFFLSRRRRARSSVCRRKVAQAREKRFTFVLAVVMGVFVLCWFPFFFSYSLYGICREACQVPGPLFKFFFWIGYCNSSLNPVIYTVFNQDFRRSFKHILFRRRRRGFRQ

[7] = inhibitors of Sendai virus-induced IRF3 signaling, primary screen, TLR/RLR signaling modifier project, cell-based, Sendai virus stimulus, luciferase, 10K MLSCN set (AID 602276;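 active = inhibition at or above 50% at 10 µM; inactive = inhibition below 50%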;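 also: firefly luciferase from ISG56 promoter only with Renilla not read in this screen; 0% = Sendai virus plus DMSO and 100% = medium plus DMSO without virus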); settings: HEK293 RL24 IRF3 luciferase reporter, at 10 µM, stronger effect = higher value
[8] = inhibitors of poly I:C-induced TLR3 signaling, primary screen, cell-based, poly I:C stimulus, luciferase, 10K MLSCN set (AID 602277;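 active = inhibition of the reporter signal at or above 50%; inactive = inhibition below 50%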); settings: HEK293-TLR3 RL24 IRF3 luciferase reporter, at 10 µM, stronger effect = higher value

O=C(Nc1cccc2ccccc12)c1cnccn1
cell count [1]: 419
inhibition [1]: 11.7% (inactive)
inhibition of aggregation [2]: 5.1% (inactive)
nuclei count [2]: 96.9%
inhibition [3]: -180% (inactive)
nuclei count [3]: 117%
fluorescence slope [4]: -0.52 (inactive)
NADPH fluorescence slope [5]: -3.3e-05 (inactive)
slope [6]: 0.00645 (inactive)
inhibition [7]: -180% (inactive)
inhibition [8]: 99.3% (active)

O=C(NC1CC1)c1cccc(Nc2ccc(-c3ccc4c(c3)OCCO4)nn2)c1
cell count [1]: 336
inhibition [1]: -1.6% (inactive)
inhibition of aggregation [2]: -55% (inactive)
nuclei count [2]: 106%
inhibition [3]: -177% (inactive)
nuclei count [3]: 126%
fluorescence slope [4]: -0.358 (inactive)
NADPH fluorescence slope [5]: -2.6e-05 (inactive)
slope [6]: 0.00455 (inactive)
inhibition [7]: -75.9% (inactive)
inhibition [8]: -132% (inactive)

Cc1ccc(NC(=O)CCN2CCc3ccccc3C2)cc1
cell count [1]: 820
inhibition [1]: -9.6% (inactive)
inhibition of aggregation [2]: -13.1% (inactive)
nuclei count [2]: 86.9%
inhibition [3]: -44.8% (inactive)
nuclei count [3]: 113%
fluorescence slope [4]: -0.463 (inactive)
NADPH fluorescence slope [5]: -0.000317 (inactive)
slope [6]: 0.00467 (inactive)
inhibition [7]: 5.12% (inactive)
inhibition [8]: 24.7% (inactive)

CC(C)CCn1c(NCCc2ccccc2)nc2c1c(=O)n(C)c(=O)n2C
cell count [1]: 753
inhibition [1]: -8% (inactive)
inhibition of aggregation [2]: 1.3% (inactive)
nuclei count [2]: 120%
inhibition [3]: -17.6% (inactive)
nuclei count [3]: 108%
fluorescence slope [4]: -0.409 (inactive)
NADPH fluorescence slope [5]: -7.3e-05 (inactive)
slope [6]: 0.00481 (inactive)
inhibition [7]: 9.59% (inactive)
inhibition [8]: 32.1% (inactive)

CN1CCc2c(sc3c2c(=O)n(-c2cccc(Cl)c2)c2nncn32)C1
cell count [1]: 579
inhibition [1]: 13.9% (inactive)
inhibition of aggregation [2]: 5.9% (inactive)
nuclei count [2]: 112%
inhibition [3]: 37.3% (inactive)
nuclei count [3]: 105%
fluorescence slope [4]: -0.513 (inactive)
NADPH fluorescence slope [5]: -3.5e-05 (inactive)
slope [6]: 0.00609 (inactive)
inhibition [7]: -7.55% (inactive)
inhibition [8]: 11.7% (inactive)

O=C(COC(=O)c1cncc(Br)c1)NCCC1=CCCCC1
cell count [1]: 555
inhibition [1]: -7.6% (inactive)
inhibition of aggregation [2]: 6% (inactive)
nuclei count [2]: 107%
inhibition [3]: -26.8% (inactive)
nuclei count [3]: 116%
fluorescence slope [4]: -0.338 (inactive)
NADPH fluorescence slope [5]: -3.9e-05 (inactive)
slope [6]: 0.00679 (inactive)
inhibition [7]: 1.87% (inactive)
inhibition [8]: 25.9% (inactive)

Cc1nnc2n(-c3ccc(Cl)cc3)c(=O)c3c4c(sc3n12)CN(C)CC4
cell count [1]: 386
inhibition [1]: -5.7% (inactive)
inhibition of aggregation [2]: 8.9% (inactive)
nuclei count [2]: 93.3%
inhibition [3]: 22% (inactive)
nuclei count [3]: 89.5%
fluorescence slope [4]: -0.477 (inactive)
NADPH fluorescence slope [5]: -0.000149 (inactive)
slope [6]: 0.00624 (inactive)
inhibition [7]: -17.3% (inactive)
inhibition [8]: -5.51% (inactive)

C=CCSc1nc(N)c2c(C)c(C)sc2n1
cell count [1]: 419
inhibition [1]: 3% (inactive)
inhibition of aggregation [2]: 29.2% (inactive)
nuclei count [2]: 91.8%
inhibition [3]: -20.5% (inactive)
nuclei count [3]: 101%
fluorescence slope [4]: -0.404 (inactive)
NADPH fluorescence slope [5]: 1.5e-05 (inactive)
slope [6]: 0.000164 (inactive)
inhibition [7]: -7.96% (inactive)
inhibition [8]: -46.7% (inactive)

CC1CCCCC1NC(=O)c1nn(C)c(=O)c2ccccc12 (centres undefined)
cell count [1]: 361
inhibition [1]: 0.7% (inactive)
inhibition of aggregation [2]: 0.4% (inactive)
nuclei count [2]: 105%
inhibition [3]: 13.7% (inactive)
nuclei count [3]: 88.6%
fluorescence slope [4]: -0.621 (inactive)
NADPH fluorescence slope [5]: 1.8e-06 (inactive)
slope [6]: 0.00592 (inactive)
inhibition [7]: -1.74% (inactive)
inhibition [8]: 2.78% (inactive)

COc1ccc(N2C(N)=C(C#N)C(c3cccnc3)C3=C2CC(C)(C)CC3=O)cc1 (centres undefined)
cell count [1]: 446
inhibition [1]: -7.5% (inactive)
inhibition of aggregation [2]: -1.2% (inactive)
nuclei count [2]: 97.7%
inhibition [3]: -1.3% (inactive)
nuclei count [3]: 104%
fluorescence slope [4]: -0.461 (inactive)
NADPH fluorescence slope [5]: -0.000329 (inactive)
slope [6]: 0.00535 (inactive)
inhibition [7]: 37.2% (inactive)
inhibition [8]: 38.7% (inactive)

CCCN(CCC)S(=O)(=O)c1ccc(NS(C)(=O)=O)cc1
cell count [1]: 399
inhibition [1]: 3.4% (inactive)
inhibition of aggregation [2]: -3% (inactive)
nuclei count [2]: 108%
inhibition [3]: -126% (inactive)
nuclei count [3]: 107%
fluorescence slope [4]: -0.391 (inactive)
NADPH fluorescence slope [5]: 1e-05 (inactive)
slope [6]: 0.00362 (inactive)
inhibition [7]: 6.07% (inactive)
inhibition [8]: 12.8% (inactive)

COc1ccc(N2C(=O)C(Cl)=C(N3CCCC3)C2=O)cc1
cell count [1]: 446
inhibition [1]: 10.1% (inactive)
inhibition of aggregation [2]: -0.8% (inactive)
nuclei count [2]: 101%
inhibition [3]: 25.6% (inactive)
nuclei count [3]: 100%
fluorescence slope [4]: -0.29 (inactive)
NADPH fluorescence slope [5]: -4.2e-05 (inactive)
slope [6]: 0.00536 (inactive)
inhibition [7]: -5.83% (inactive)
inhibition [8]: -8.61% (inactive)

Cc1ccccc1NC(=O)Cc1nnc(SCC(=O)N2CCN(c3ccccc3)CC2)n1C
cell count [1]: 483
inhibition [1]: -5.3% (inactive)
inhibition of aggregation [2]: 2.3% (inactive)
nuclei count [2]: 99.9%
inhibition [3]: 8.9% (inactive)
nuclei count [3]: 131%
fluorescence slope [4]: -0.402 (inactive)
NADPH fluorescence slope [5]: -5.5e-05 (inactive)
slope [6]: 0.00281 (inactive)
inhibition [7]: 11.9% (inactive)
inhibition [8]: 29.5% (inactive)

O=C(NC1CCCCC1)C(c1ccccc1)N(Cc1ccco1)C(=O)Cn1cnc2ccccc21 (centres undefined)
cell count [1]: 375
inhibition [1]: -1.6% (inactive)
inhibition of aggregation [2]: -19.6% (inactive)
nuclei count [2]: 114%
inhibition [3]: -70.5% (inactive)
nuclei count [3]: 108%
fluorescence slope [4]: -0.586 (inactive)
NADPH fluorescence slope [5]: -3.7e-05 (inactive)
slope [6]: 0.00243 (inactive)
inhibition [7]: 9.18% (inactive)
inhibition [8]: 20.8% (inactive)
